SARS PLpro yeast – blocks SARS-CoV papain-like protease in a yeast assay; S. cerevisiae expressing SARS-CoV PLpro, growth rescue; Potency, µM (highest dose often 32.9 µM), without a hit: top-dose activity, positive = growth rescue, most hits filed as activators; 0.19% of 330,000 active; calls by dose curve; further: potency means the concentration at half of the fitted maximal effect; 0% is about no effect; nearly all actives have a fitted effect of over 55% in size
Shiga inhibitor – Shiga toxin inhibition; Vero cells, Shiga toxin protein synthesis inhibition reporter; inhibition, % at 38.7 µM; 9.2% of 290,000 active; AID 2315; in the data active means inhibition mostly above about 28%, no sharp cut-off; inactive means mostly below about 43%; further: 0% is about no effect
Cycloheximide cs – affects cycloheximide protein synthesis inhibition readout, counter-screen | cell reporter, cycloheximide protein synthesis inhibition counterscreen | max response, % | 12% of 300,000 active; in the data active means max response mostly above about 13%, no sharp cut-off; inactive means mostly below about 14%; further: read at 38.3 µM for the half of the compounds with a filed dose; 0% is about no effect
Pf growth 48h – P. falciparum growth inhibition at 48 hours (one generation); Potency, µM (highest dose often 28.7 µM), inactives show top-dose activity change, negative = inhibition, most hits filed as inhibitors; 5.9% of 310,000 active; P. falciparum luciferase growth in erythrocytes, 48 h; further: potency means the concentration at half of the fitted maximal effect; on the % scale 0 is the no-effect control and ±100 the full control effect
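Growth was read as firefly luciferase luminescence after a 48 h, 37 C, 5% CO2 exposure of compounds to reporter-bearing P. falciparum cultures (0.1% parasitemia, 2% hematocrit final) in Albumax-supplemented RPMI 1640.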
NS1 inh – inhibitors of influenza NS1 protein function | AID 2326 | Potency, µM (doses to about 46.1 µM), for inactives: top-dose activity, positive = more growth | 0.4% of 270,000 active; calls by dose curve; further: potency means the concentration at half of the fitted maximal effect; actives are rising curves; nearly all actives have a fitted effect of over 50% in size
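OD600 was taken as the measure of yeast growth restored by compound in an NS1-expressing S. cerevisiae strain. Cells had been washed out of glucose medium and diluted 1:100 into galactose -URA medium, pH 6.0.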
Pf growth 96h – P. falciparum growth inhibition at 96 hour, primary screen for plastid delayed-death inhibitors; P. falciparum luciferase reporter growth, 96 h; Potency, µM (doses to about 28.7 µM), for the others: at the top dose activity change, negative = inhibition, usual class: inhibitors; 6.9% of 320,000 active; AID 504834; further: potency means the concentration at half of the fitted maximal effect; on the % scale 0 is the no-effect control and ±100 the full control effect
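Erythrocytes infected with luciferase-expressing P. falciparum were dispensed at 2% hematocrit and 0.05% parasitemia (final), then incubated with compounds 96 hours at 37 C in 5% CO2. Luminescence after detection reagent addition reported growth.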
Active calls of the source: *; i = inactive; ? = inconclusive; . = no result given; + = active, no number. An excerpt weighted towards active compounds, which were near 21% of everything screened. Unless noted, the call rests on the fitted dose curve; in most records, active means well fitted inhibition curve with a large enough effect; inconclusive means small, poorly fitted or top-dose-only effect, or another doubt; inactive means no such curve, though single readings can be large or run the other way.

SMILES	SARS PLpro yeast	Shiga inhibitor	Cycloheximide cs	Pf growth 48h	NS1 inh	Pf growth 96h
CN(C1CCCCC1)S(=O)(=O)c1ccc(=S)[nH]c1	-1%	.	.	?	.	?
CCOc1ccc(OCCC(=O)OCC(=O)NC(C)c2ccccc2)cc1 (stereo unspecified)	-6%	.	.	5%	.	10%
Cc1ccc(NC(=O)NC(=S)NC(=O)c2ccccc2)cc1	-5%	88*	48*	54%	-4%	78%
COc1cc(CCC(=O)OCc2ccccc2C#N)cc(OC)c1OC	0%	-6	-1	32%	-3%	31%
COc1ccc2ccc(O)c(CN3CC=C(c4ccccc4)CC3)c2c1	-10%	-4	12	1.7µM*	.	?
CCOc1ccc(C(=O)NCC2CCN(CC3CCCCC3)CC2)cc1	2%	-5	1	42%	9%	5.9µM*
Oc1ccccc1C1NCc2ccccc2-n2cccc21 (stereo unspecified)	0%	-21	-8	13µM*	-1%	26%
C[N+]1(CC2COC(c3ccccc3)(C3CCCCC3)O2)CCCCC1 (stereo unspecified)	.	.	.	1.1µM*	.	5.9µM*
COc1ccccc1/C=C/C=N/n1c(-c2ccc(C)cc2)n[nH]c1=S	20%	-12	-2	-3%	?	-14%
O=C(CSc1nnc(NC(=O)c2c(F)cccc2Cl)s1)Nc1ccccc1F	5%	19	8.3*	14%	7%	-1%
Cc1ccc(S(=O)(=O)N2CCCOC2CNC(=O)C(=O)NCc2cccs2)cc1 (stereo unspecified)	5%	11	-2	-26%	-16%	?
O=c1c(/C=N/N2CCOCC2)c(O)n(-c2ccccc2)c(=S)n1-c1ccccc1	8%	-32	17*	-21%	-2%	3%
N#Cc1nc(-c2ccco2)oc1NCc1cccnc1	-9%	9	-4	-10%	?	67%
CCOC(=O)C/C(=N\Nc1ncnc2ccccc12)c1ccccc1	-2%	87*	35*	35%	7%	137%
COc1ccc(C2=NNC(c3cccs3)=Nc3ccc(OC)cc32)cc1	-32%	70*	31*	?	?	-17%
OC(CNCCc1ccccc1)c1ccccc1 (stereo unspecified)	2%	-20	-2	5.9µM*	-10%	5.9µM*
O=C(Nc1ncc(Cc2cccc(Cl)c2)s1)c1cccs1	-6%	126*	54*	-5%	-101%	0%
O=S(=O)(Nc1ccncc1)c1ccc(Cl)c(Cl)c1	12%	.	18*	1%	-16%	22%
CCOC(=O)C1CCCN(C(=O)c2cccc(S(=O)(=O)N(C)c3ccc(OC)cc3)c2)C1 (stereo unspecified)	0%	.	.	?	.	51%
COC(=O)C1=C(c2ccccc2OCc2ccccc2)C[C@@H]2CC[C@H]1N2C(=O)NC1CCN(Cc2ccccc2)CC1	-6%	.	.	13µM*	.	?
CCOC(=O)c1ccc(NC(=O)CSc2nc(SC)ns2)cc1	.	60*	48*	-19%	-144%	?
CCN(CC(=O)Nc1ccc(S(=O)(=O)N2CCOCC2)cc1)Cc1ccccc1	6%	.	.	?	.	?
Cc1cc(=O)n2[nH]cc(-c3ccccc3)c2n1	-3%	-3	1	1%	28%	9.3µM*
Cc1nnc(SCc2cnc(-c3ccc(C(C)C)cc3)s2)n1C	9%	39	27*	250%	-8%	12µM*
CCC(C)C1O[C@]2(C=CC1C)CC1CC(C/C=C(\C)[C@H](OC3CC(OC)C(O[C@H]4CC(OC)[C@@H](O)C(C)O4)C(C)O3)[C@@H](C)/C=C/C=C3\COC4C(O)C(C)=C[C@H](C(=O)O1)[C@@]34O)O2 (stereo partly specified)	.	.	.	15µM*	.	13µM*
SMILES	SARS PLpro yeast	Shiga inhibitor	Cycloheximide cs	Pf growth 48h	NS1 inh	Pf growth 96h
N#CCCN=C(NS(=O)(=O)c1ccccc1)c1ccccc1	8%	-19	1	5%	-3%	8%
COc1cc2[nH]c3c(=O)n(N)c(=O)[nH]c3c2cc1OC	-2%	-7	-2	32%	3%	28%
CCCCn1c(=O)c(C=Nc2ccc(Cl)cc2)c(O)n(Cc2ccco2)c1=O	2%	-12	-3	8.3µM*	10%	9.3µM*
Cc1ccc(-c2nc3ccccc3s2)cc1S(=O)(=O)N1CCOCC1	12%	3	-3	.	-1%	?
O=C(c1cc2ccccc2cc1O)N1CCN(c2ccccn2)CC1	1%	-5	-2	?	-8%	?
Cc1ccc(NC(=O)CN(C)C(=O)c2n[nH]c(=O)c3ccccc23)cc1	0%	-3	-1	-1%	.	18%
CC(C)NS(=O)(=O)c1ccc(NC(=S)NC(=O)c2ccc(-c3ccccc3)cc2)cc1	-6%	-6	7	6.6µM*	1%	2.6µM*
C=CCn1c(SCC(=O)Nc2ccc(-c3nc4ccc(C)cc4s3)cc2)nnc1-c1ccccc1	-6%	84*	42*	207%	3%	176%
COc1ccc(-c2cc3ccccc3oc2=O)cc1NC(=O)c1ccc([N+](=O)[O-])o1	-12%	15	9	?	-4%	2.6µM*
CCN(CC)S(=O)(=O)c1ccc(N2CCN(C)CC2)c(NC(=O)Nc2ccc(C)cc2)c1	2%	2	17*	9.3µM*	-4%	?
COC(=O)C1CCCCN1C(=O)c1ccc2oc(C(C)C)nc2c1 (stereo unspecified)	-1%	57*	27*	-15%	8%	?
Cc1ccc(S(=O)(=O)N2CCCCC2)cc1NS(=O)(=O)c1ccccc1F	11%	.	.	.	.	.
Cc1cccc(C)c1NC(=O)C(=O)c1cn(C)c2ccccc12	1%	26	10	-5%	.	19%
Cc1c(NC(=O)COC(=O)c2ncc(Cl)c(Cl)c2Cl)c(=O)n(-c2ccccc2)n1C	-2%	.	.	6%	.	22%
COc1cccc(/C=C/c2n[nH]c(=O)c(C#N)c2C)c1	2%	-9	6	?	-11%	?
COC(=O)C1=C(c2cccc(C#N)c2)C[C@@H]2CC[C@H]1N2C(=O)NCc1cccc2ccccc12	0%	.	.	8.3µM*	.	?
COc1ccc(/C=C2/C(=O)C(C)(C(C)C)CCC2C)cc1 (stereo unspecified)	-3%	-3	-4	-1%	-2%	-4%
O=C(/C=C/Sc1ccc(C(F)(F)F)cn1)c1ccccc1	-1%	36	22*	?	-3%	-13%
Cc1ccc(NC(=O)c2ccc3c(c2)OCCO3)cc1S(=O)(=O)Nc1cccc(Cl)c1	-17%	88*	45*	47%	?	81%
NS(=O)(=O)c1ccc(CCNC(=O)c2cc3ccccc3oc2=O)cc1	1%	.	2	35%	9%	?
CCOc1ccc(NC(=O)C(C)NC(=O)c2ccccc2Cl)cc1S(=O)(=O)N1CCCC1 (stereo unspecified)	-3%	.	.	?	.	?
CCOc1cc(-c2sc(Nc3ccc(CC)cc3)n[n+]2-c2ccccc2)ccc1OC	0%	.	.	10µM*	.	?
CCCCOc1ccc(CN2CCCCC2)cc1	3%	45*	17*	18%	4%	-18%
Nc1nc(SCC(=O)c2c(N)n(Cc3ccccc3)c(=O)[nH]c2=O)n[nH]1	0%	-4	7	22%	9%	80%
CC(=O)O[C@@H]1[C@@H](O)CN[C@@H]1Cc1ccccc1	.	-29	-13	.	.	.
Cc1cc(C)n2ncc(/C(N)=N/OC(=O)Nc3ccccc3)c2n1	0%	16	9.6*	10%	2%	?
CCOC(=O)c1c(C)[nH]c(C(=O)OCC(=O)c2c(N)n(C)c(=O)n(C)c2=O)c1C	0%	-10	-1	14%	7%	33%
c1ccc(C(c2ccccc2)c2ccn[nH]2)cc1	-1%	61*	19*	-23%	4%	-20%
